These results are taken from the supplement of paper PMC6763611.

The assay concerns Plasmodium falciparum NF54. Briefly: growth inhibition relative to untreated control; higher = more inhibition. Conditions: 72 h. An outline of the steps: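 In dark 96-well half-area plates, each well held 100 μL of P. falciparum NF54 ring-stage culture at 1% parasitemia and 1% hematocrit. The cultures received a single test-compound dose of 5 μM or 1 μM and were kept at 37 °C for 72 h, in minimal RPMI either plain or enriched with folate (2.2 μM), pABA (7.3 μM), pHBA (7.3 μM), tyrosine (111 μM), phenylalanine (90 μM) and tryptophan. SYBR Green staining gave growth inhibition, expressed against untreated wells, with uninfected erythrocytes serving as the background.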

The mark [1] stands for this setting: 1 µM, MM + chorismate end-products (CM screening medium).
Setting [2] is: 5 µM, MM + chorismate end-products (CM screening medium).

With `CCc1ccc([C@@H]2C[C@H](C(F)(F)F)n3ncc(C(=O)NCc4ccc(OC)cc4)c3N2)cc1`, the growth inhibition reads like this: under setting [1], 31%; (1 µM, minimal medium (MM)) 6.61%; under setting [2], 24.8%; (5 µM, minimal medium (MM)) 3.56%.
Turning to `CCc1nc2ccc(C(=O)NCc3ccc4c(c3)OCO4)cn2c1N(C)Cc1cccs1`, the growth inhibition was 21.4% under setting [1]; less than 0% (1 µM, minimal medium (MM)); less than 0% under setting [2]; less than 0% (5 µM, minimal medium (MM)).
With `Cc1[nH]c2ccccc2c1C(c1cccs1)N1CCN(C)CC1` (configuration not stated), the growth inhibition under setting [1] is 11.9%; the growth inhibition (1 µM, minimal medium (MM)) worked out at 21.1%; the growth inhibition under setting [2] stood at 9.09%; the growth inhibition (5 µM, minimal medium (MM)) came to 19.7%.
On to `CC1CCCN(C(=O)C(C)Nc2cc(Cl)ccc2N2CCOCC2)C1` (configuration not stated), for which the growth inhibition is, setting by setting: under setting [1], 90.5%; (1 µM, minimal medium (MM)) 94.3%; under setting [2], 91%; (5 µM, minimal medium (MM)) 94.9%.
The corresponding values for `Cc1noc(C)c1COc1cccc(C(=O)N=c2[nH]cccc2C)c1` are less than 0%, less than 0%, less than 0% and less than 0%.
Regarding `Nc1ccc2ncnc(Nc3ccc(OCc4cccc(F)c4)c(Cl)c3)c2c1`, the growth inhibition reads like this: under setting [1], 61.9%; (1 µM, minimal medium (MM)) 24.6%; under setting [2], 99.7%; (5 µM, minimal medium (MM)) 95.7%.
For `CC(c1cc(Cl)cc(Cl)c1)N(C)c1ncc2c(N)nc(N)nc2n1` (configuration not stated), the growth inhibition came out at 54.9% under setting [1]; 91.6% (1 µM, minimal medium (MM)); 53% under setting [2]; 77.7% (5 µM, minimal medium (MM)).
Regarding `CC(=O)Oc1ccccc1C(=O)Nc1ncc([N+](=O)[O-])s1`, the growth inhibition by setting is: under setting [1], less than 0%; (1 µM, minimal medium (MM)) 4.44%; under setting [2], 12%; (5 µM, minimal medium (MM)) less than 0%.
Consider `CCC(Sc1nc2ccccc2o1)C(=O)Nc1nnc(C)s1` (configuration not stated), for which the growth inhibition reads like this: under setting [1], 13.2%; (1 µM, minimal medium (MM)) 0.545%; under setting [2], less than 0%; (5 µM, minimal medium (MM)) 0.009%.
Consider `COc1cc(C2=NCCN2)ccc1-n1cc(-c2cccc(C3=NCCN3)c2)nn1`, for which the growth inhibition was 51.9% under setting [1]; 55% (1 µM, minimal medium (MM)); 66.5% under setting [2]; 19.2% (5 µM, minimal medium (MM)).
Take `CCOc1ccc(OCC(=O)Nc2cc(C)cc(C)c2)cc1`: the growth inhibition runs as follows: under setting [1], 24.6%; (1 µM, minimal medium (MM)) less than 0%; under setting [2], 32.1%; (5 µM, minimal medium (MM)) less than 0%.
On to `N#Cc1nc(-c2ccccc2F)oc1NCCc1ccccc1`, for which the growth inhibition was less than 0% under setting [1]; less than 0% (1 µM, minimal medium (MM)); less than 0% under setting [2]; 15.2% (5 µM, minimal medium (MM)).
Turning to `CC(C)NCC(=O)Nc1cccc(C(=O)Nc2cccc(C(F)(F)F)c2)c1`, the growth inhibition is 72.4% under setting [1]; 83.1% (1 µM, minimal medium (MM)); 89.3% under setting [2]; 97.4% (5 µM, minimal medium (MM)).
The corresponding values for `CC(C)(CN)c1nc(-c2ccc(Cl)c(O)c2)c(-c2ccnc(N)n2)[nH]1` are 78.9%, 70.8%, 30.1% and 6.08%.
Regarding `O=C(NCc1ccco1)N1CCN(Cc2ccc(Cl)s2)CC1`, the growth inhibition under setting [1] came to 12.8%; the growth inhibition (1 µM, minimal medium (MM)) turned out to be 2.55%; the growth inhibition under setting [2] turned out to be 21%; the growth inhibition (5 µM, minimal medium (MM)) turned out to be 5.16%.
The corresponding values for `CS(=O)(=O)c1cccc(-c2cnc3[nH]cc(-c4ccc(CCC(=O)O)cc4)c3c2)c1` are 79%, 70.7%, more than 100% and 86.2%.
For `CN1CCN(c2nccc3nc(-c4ccc(F)c(F)c4)[nH]c23)CC1`, in that order: 58.8%, 66.9%, more than 100% and 91.1%.
The corresponding values for `Cc1ccc2[nH]c(C3CCCNC3)c(-c3ccncc3)c2c1` (configuration not stated) are 97.7%, 97.5%, more than 100% and 97.4%.
Take `Cc1cc(C(=O)Nc2cnn(Cc3ccc(Cl)cc3Cl)c2)no1`: the growth inhibition under setting [1] was found to be 80.3%; the growth inhibition (1 µM, minimal medium (MM)) came out at 72.9%; the growth inhibition under setting [2] turned out to be 88.6%; the growth inhibition (5 µM, minimal medium (MM)) is 87.4%.
The corresponding values for `N=C(N)c1ccc(-c2cc(-c3ccccc3)on2)cc1` are 2.89%, 5.06%, 86.7% and 71.2%.
For the compound `CN(C(=O)c1cc2c(-c3cncnc3)cccc2[nH]1)c1ccccc1`, the growth inhibition was 48.7% under setting [1]; 56.4% (1 µM, minimal medium (MM)); 96% under setting [2]; 94.3% (5 µM, minimal medium (MM)).
On to `CC1CCCCN1C(=O)NCCc1coc(-c2ccc(F)cc2)n1` (configuration not stated), for which the growth inhibition under setting [1] was less than 0%; the growth inhibition (1 µM, minimal medium (MM)) was 8.79%; the growth inhibition under setting [2] was less than 0%; the growth inhibition (5 µM, minimal medium (MM)) was less than 0%.
As for `CCCCCCCCCCCCCCCCOP(=O)([O-])OCC[N+](C)(C)C`, the growth inhibition runs as follows: under setting [1], 35.9%; (1 µM, minimal medium (MM)) 19%; under setting [2], 3.26%; (5 µM, minimal medium (MM)) 8.75%.
For `O=C(CN1CCOCC1)Nc1ccc2ncnc(Nc3ccc(OCc4cccc(F)c4)c(Cl)c3)c2c1`, in that order: 2.86%, 9.8%, 94.7% and 91.9%.
For `CN1CCN(CCCOc2ncc(Nc3ncc(-c4ccc(C(F)(F)F)c(F)c4)nc3C(N)=O)cn2)CC1`, in that order: more than 100%, more than 100%, more than 100% and 93.3%.
On to `O=C(Nc1cccnc1)c1c(O)c2cccc3c2n(c1=O)CC3`, for which the growth inhibition reads like this: under setting [1], 6.17%; (1 µM, minimal medium (MM)) 21.1%; under setting [2], 4.63%; (5 µM, minimal medium (MM)) less than 0%.
In the case of `CNc1cc(C)nc(C2CN(C(=O)c3n[nH]c4ccccc34)CCO2)c1` (configuration not stated), the growth inhibition is, setting by setting: under setting [1], 16.4%; (1 µM, minimal medium (MM)) 10.7%; under setting [2], 41.7%; (5 µM, minimal medium (MM)) 21.7%.
For the compound `O=C1COCc2ccc(Br)cc2N1Cc1ccc(C(F)(F)F)cc1`, the growth inhibition was 56% under setting [1]; 96.7% (1 µM, minimal medium (MM)); more than 100% under setting [2]; 85.1% (5 µM, minimal medium (MM)).
For `NCC(=O)N1CCn2c(nc(-c3ccccc3)c2Nc2ccc3c(c2)OCO3)C1`, in that order: 99.3%, more than 100%, more than 100% and 93.2%.
With `Cn1c(=O)c2c(S(C)(=O)=O)snc2n(C)c1=O`, the growth inhibition under setting [1] stood at 23.6%; the growth inhibition (1 µM, minimal medium (MM)) came to 5.49%; the growth inhibition under setting [2] worked out at 37.3%; the growth inhibition (5 µM, minimal medium (MM)) turned out to be 23.5%.
For `C[C@H](c1ccc2c(c1)CCCC2)N(C)c1ncc2c(N)nc(N)nc2n1`, in that order: 8.99%, 2.84%, 36% and 15.3%.
`Brc1c(-c2ccc3c(c2)OCO3)nc2ncccn12`: the growth inhibition is less than 0% under setting [1]; less than 0% (1 µM, minimal medium (MM)); 29.5% under setting [2]; less than 0% (5 µM, minimal medium (MM)).
Turning to `COC(=O)c1c(NC(=O)c2c(F)c(F)c(F)c(F)c2F)sc2c1CCCCC2`, the growth inhibition is 26.9% under setting [1]; 25.7% (1 µM, minimal medium (MM)); less than 0% under setting [2]; less than 0% (5 µM, minimal medium (MM)).
